Rows were chosen to be rich in hits. Some 3.4% of all compounds tested hit in one or more screens of this group.
TEAD-YAP inh = TEAD-YAP interaction inhibition. HEK-TIYL cells, TEAD-Gal4/YAP UAS-luciferase luminescence. inhibition, % at 9.12 µM. actives 1.4% (n = 640,000). AID 1259422; in the data active means inhibition above about 32%;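 further: 0% = median of test compound wells and 100% = reference inhibitor wells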
MITF primary = blocks human microphthalmia-associated transcription factor; AlphaScreen MITF homodimerization, bead proximity signal; inhibition, % at 2.6 µM; actives 0.91% (n = 650,000); in the data active means inhibition above about 50%;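 further: 0% = vehicle wells with protein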
Target sequence (O75030 whole entry, looked up): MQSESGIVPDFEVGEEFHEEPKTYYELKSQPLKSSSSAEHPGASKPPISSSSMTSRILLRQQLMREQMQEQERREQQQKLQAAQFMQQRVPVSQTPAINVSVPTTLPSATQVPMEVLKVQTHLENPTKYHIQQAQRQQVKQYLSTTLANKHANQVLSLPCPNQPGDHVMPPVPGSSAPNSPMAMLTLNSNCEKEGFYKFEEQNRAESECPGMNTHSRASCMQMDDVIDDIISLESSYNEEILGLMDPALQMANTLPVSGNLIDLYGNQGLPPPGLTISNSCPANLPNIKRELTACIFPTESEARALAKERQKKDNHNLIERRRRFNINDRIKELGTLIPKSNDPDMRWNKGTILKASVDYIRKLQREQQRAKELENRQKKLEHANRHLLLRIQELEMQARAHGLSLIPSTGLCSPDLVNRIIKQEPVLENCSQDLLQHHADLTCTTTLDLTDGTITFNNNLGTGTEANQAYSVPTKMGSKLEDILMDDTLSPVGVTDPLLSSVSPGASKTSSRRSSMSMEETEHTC
FBW7 activator = human FBW7 E3 ligase activation, primary screen; Q969H0; AlphaScreen FBW7–phospho-cyclin E peptide binding, activator screen; normalized activity (activation), % at 26.1 µM; actives 0.13% (n = 650,000); in the data active means normalized activity above about 1.9%;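 further: purified mutant Fbw7 with reduced substrate affinity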
GPR151 ag = activates the human receptor GPR151; Q8TDV0; PathHunter beta-arrestin GPR151 cells, luminescence; activation, % at 11.2 µM; actives 1% (n = 650,000); in the data active means activation above about 4.9%;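 further: 0% = median of compound wells and 100% = cells with positive control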
GPR151 conf act = confirmation of human GPR151 activators | activation, % at 11.2 µM | AID 1508609 | shares compounds with GPR151 ag | GPR151 PathHunter beta-arrestin cells, luminescence, 90 min; % of EA-reagent control over plate median | 6,700 tested, under 10 active;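 active means mean percent activation across replicates above the confirmation screen cutoff of 4.91%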
GPR119 counter = activates human GPR119 in a GPR151 counter-screen; actives 0.3% (n = 6,700); GPR119 PathHunter beta-arrestin cells, luminescence, 90 min; 0 = compound-well median, 100 = enzyme-acceptor control; activation, % at 11.2 µM; shares compounds with GPR151 ag; AID 1508611;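 active means mean percent activation in the counterscreen above 29.09%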;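 further: counterscreen on off-target GPR119 to flag nonselective hits from the GPR151 activator screen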
Active calls of the source: *; / = no result given; ! = not active in a repeat.

SMILES	TEAD-YAP inh	MITF primary	FBW7 activator	GPR151 ag	GPR151 conf act	GPR119 counter
CCOc1ccc(N2CC(C(=O)N3CCC4(CC3)NC(=O)c3ccccc3N4)CC2=O)cc1 (centres undefined)	-4	2	0	5.1*	0	-7
CC1(C)NC(=O)N(CCOc2ccc(OCc3ccccc3)cc2)C1=O	-1	6	0	7.2*	0	-17
C#Cc1cccc(N2C(=O)c3cc4ccccc4c(-c4ccccc4)c3C2=O)c1	7	7	0	5.4*	1	-5
CCOc1ccccc1NC(=O)C1CCCN(c2c(CC)c(C)nc3ncnn23)C1 (centres undefined)	-1	-11	0	0	/	/
Clc1cccc(CN2CCN(c3nc4nonc4nc3NC3CC3)CC2)c1	6	-6	0	11*	-1	-8
CC1(C)Cc2c(c(N3CCOCC3)nc3sc4c(NCCc5ccccc5)ncnc4c23)CO1	12	6	0	1	/	/
C=CCN(CC(=O)O)S(=O)(=O)c1ccc(C)c(C)c1	4	6	0	6.6*	1	17
CCn1ncc(CNC(=O)c2cc3nc(-c4ccco4)cc(C(F)(F)F)n3n2)c1C	20	2	0	5.0*	1	-1
O=C(CSc1nc(-c2ccccc2)cn1-c1ccc(Cl)cc1)Nc1ccccc1	-2	4	0	-1	/	/
Cc1nn2c(N)cc(-c3ccccc3)nc2c1-c1ccc(Cl)cc1	2	-22	0	-1	/	/
COc1cccc2cc(C(=O)Nc3ccccc3[N+](=O)[O-])c(=O)oc12	-17	11	0	13*	0	13
COC(=O)c1ccc(Nc2nc(C)c([N+](=O)[O-])c(Nc3ccc(C(=O)OC)cc3)n2)cc1	3	9	0	13*	0	5
COc1ccc(OCC#CCNC(C)(C)C)cc1	5	9	0	8.7*	1	-6
CC1CN(c2ccccc2)c2nc3c(c(=O)n(Cc4ccccc4F)c(=O)n3C)n2C1 (centres undefined)	-12	6	0	1	/	/
COc1ccc(-c2noc(CN(C(C)C)S(=O)(=O)c3ccc(F)cc3)n2)cc1	-5	-5	0	11*	0	-7
Cn1c2c(c(=O)n(C)c1=O)C(c1cc([N+](=O)[O-])c(N3CCOCC3)cc1N1CCOCC1)O2 (centres undefined)	4	18	0	1	/	/
Cc1cccc(N2CCCC2=O)c1	3	-16	0	2	/	/
CN(Cc1ccccc1)C(=O)CCC1CCN(C(=O)c2cc[n+]([O-])cc2)CC1	0	14	0	5.6*	1	6
CCOC(=O)c1ccc(OCCCN2CCCCCC2)cc1	6	17	-1	0	/	/
COc1cccc(/C=N\NC(=O)c2cnccn2)c1O	-14	38	-1	5.3*	0	1
O=C(O)C1CCCCC1C(=O)Nc1nncs1 (centres undefined)	-2	-8	0	0	/	/
Cc1ccccc1N(C)C(=O)Cc1c(C(=O)O)[nH]c2ccccc12	9	38	0	5.5*	0	-9
COc1cccc(CC2(CO)CCN(Cc3cccn3-c3ncccn3)CC2)c1	5	-9	0	12*	0	-2
c1cnc2c(c1)ncn2C1CCN(C2CCCC2)CC1	9	4	0	0	/	/
COc1cccc(C(=O)NNc2nc3c(C)cccc3s2)c1	-5	-11	0	-2	/	/
SMILES	TEAD-YAP inh	MITF primary	FBW7 activator	GPR151 ag	GPR151 conf act	GPR119 counter
COc1cc(Br)cc(CN2CCN(C=O)CC2)c1O	4	-18	0	7.3*	1	2
CC1=CC(C)C2COC(c3ccccc3O)C1C2 (centres undefined)	3	-1	0	5.3*	0	-5
O=C(NCCCCc1ccccc1)c1cc([N+](=O)[O-])cc([N+](=O)[O-])c1	8	17	0	11*	1	11
CC(C)(C)c1nn2cnnc2n(/N=C/c2ccccc2I)c1=O	3	-1	0	2	/	/
COC(=O)c1c(NC(=S)Nc2cnccn2)sc2c1CCC(C)C2 (centres undefined)	-2	1	0	2	/	/
O=C(Nc1ccccc1Cl)c1ccccc1NS(=O)(=O)c1ccccc1	4	11	0	2	/	/
CCCCc1ccc(C2=N/C(=C\c3ccc(OC)c(OC)c3)C(=O)O2)cc1	5	11	0	-1	/	/
O=C(Cc1ccccc1F)Nc1ccc2c(c1)CN(C(=O)c1csnn1)CC2	-10	-10	0	-2	/	/
O=C(Nc1cc(F)ccc1F)C1CCCN(c2ncnc3c2nc2n3CCCCC2)C1 (centres undefined)	9	-11	0	8.0*	-1	-2
O=C(CCc1ccccc1)NC(c1ccc2c(c1)OCO2)c1c(O)ccc2ccccc12 (centres undefined)	-1	-3	0	-1	/	/
Cc1nc(C)c(NC(=O)N2CCCCC2C)cc1NC(=O)N1CCCCC1C (centres undefined)	-1	-1	0	4.9*	0	0
O=C1CC(c2ccc(C3=NN(c4ccccc4)C(=O)C3)cc2)=NN1c1ccccc1	9	24	0	0	/	/
Cn1c(=O)[nH]c(=O)c2c1nc(NCCCN1CCOCC1)n2CCO	-6	0	0	10*	0	5
CCOC(=O)C1(CC2CCCCO2)CCN(C(=O)Nc2cc(C)ccc2OC)CC1 (centres undefined)	11	-4	0	3	/	/
CCN(CC)C(=O)CN1C(=O)C(O)(CC(=O)c2ccccc2)c2ccccc21 (centres undefined)	5	11	1	7.6*	0	1
COc1ccc(-n2cc(-c3ccccc3)c3c(NCc4ccc5c(c4)OCO5)ncnc32)cc1	-1	16	0	6.1*	0	9
CC(NC(=O)c1sc(=S)n2c1[nH]c(=O)c1ccccc12)c1ccccc1 (centres undefined)	13	5	0	-1	/	/
CCOc1ccc(C2C=C(c3ccc(F)cc3)Nc3nnnn32)cc1 (centres undefined)	-16	-14	0	3	/	/
O=C1N[C@@H](Cc2c[nH]c3ccccc23)C(=O)N2CCN(C(=O)Oc3ccc(F)cc3)C[C@H]12	-11	-18	0	14*	0	26
